Data from PubChem BioAssay AID488857 (Sanford-Burnham Center for Chemical Genomics, 2010).
Screen size: about 1,400 compounds; about 560 (40%) were called active. So high a share suggests a set chosen from earlier hits. The list shows a part of the results. Unmarked numbers belong to inactive results.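 The calls were made as follows: active = mean inhibition over duplicate tests at 10 µM above 50%; inactive = the rest.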

Assay: ASC/caspase-1 reporter retest in S. cerevisiae at one dose, specificity check for NALP1 project (AID 488857)
Conditions: S. cerevisiae ASC/Caspase-1, beta-galactosidase luminescence, 24 h; at 10 µM; stronger effect = higher value

Compound	inhibition
O=C(CCl)Nc1nc(-c2ccco2)c(-c2ccco2)s1	26.5%
COC(=O)/C=C/C(=O)Nc1cccc(C(F)(F)F)c1	60.1% (active)
C/C(=N\N1CCN(c2ccc(Cl)cc2)CC1)c1ccco1	36.9%
CCCc1cc(C(=O)O)c2ccccc2n1	39.6%
COc1cccc(/C=N/NC(=O)CNC(=O)C2COc3ccccc3O2)c1O (centres undefined)	42.9%
O=C(Cc1cccs1)Nc1nc(-c2ccc(F)cc2F)cs1	74.7% (active)
CN(C#N)c1nc(Cl)nc(Nc2cccc(Cl)c2)n1	28.1%
CC(/C=N/NC(=O)CCn1nnc2ccccc21)=C\c1ccccc1	42.8%
CCn1cc(C(=O)O)c(=O)c2cc(F)c(N3CCNCC3)cc21	30.4%
CC(C)NCCOCCOc1ccc(Cl)cc1Br	39.3%
CCOC(=O)c1ccc(NC(=O)CSc2nnc(CNc3ccc(C)cc3)n2C)cc1	31.4%
c1ccc(COc2ccc(OCCN3CCCCC3)cc2)cc1	39.1%
O=C(Oc1ccc(/C=N/NC(=O)c2ccccc2O)cc1)c1ccccc1	34.4%
COC1=C(N)C(=O)c2nc(-c3nc(C(=O)O)c(C)c(-c4ccc(OC)c(OC)c4O)c3N)ccc2C1=O	29.4%
Cc1cc(N2CCOCC2)ccc1/C=C\[N+](=O)[O-]	56.6% (active)
Cc1ccc(N2C(=O)CC(Sc3ccccc3C(=O)O)C2=O)cc1 (centres undefined)	26.1%
CCCc1[nH]n(-c2nc3ccccc3s2)c(=O)c1C=NCC(C)C	78% (active)
CCCCC(CC(O)COCCC)c1n[nH]c(=S)n1-c1ccccc1 (centres undefined)	42%
C/C(=C(\C#N)C(=O)NCc1ccccc1)N(C)C	34.8%
CC(C)(C)C(=O)NC1CCN(S(=O)(=O)c2ccc(C(F)(F)F)cc2)CC1	23.1%
COc1ccc(Nc2cc(C)c3ccc(O)cc3n2)cc1	98.1% (active)
CCOc1ccc2nc(SC3CC(=O)N(c4cccc(OC)c4)C3=O)sc2c1 (centres undefined)	85% (active)
Cc1ccc(Nc2nnc(SCC(=O)Nc3ccc(S(=O)(=O)N4CCOCC4)cc3)s2)cc1	36%
CCN(CC)c1ccc(/C=N/OC(C)C(=O)Nc2ccc(C)cc2)cc1 (centres undefined)	53.4% (active)
CCn1c2ccccc2c2cc(NC(=O)c3ccc(C)c([N+](=O)[O-])c3)ccc21	45.8%

Compound	inhibition
COCCCN(CCCN)Cc1ccco1	74.1% (active)
Cn1c2ccccc2c(=O)c2c(=O)n(C3CCCCCC3)c(C3CCCCC3)nc21	53.2% (active)
CC(NC(=O)/C(C#N)=C/c1ccc(Cl)c([N+](=O)[O-])c1)c1ccccc1 (centres undefined)	62.2% (active)
C=CCNCCOCCSc1ccc(Cl)cc1	42.4%
CC1CCC2C(=O)N(c3ccc(C(=O)Oc4cccc5cccnc45)cc3)C(=O)C2C1 (centres undefined)	44.9%
Cn1cccc1/C=N/N1CCN(Cc2ccc(Cl)cc2)CC1	51.9% (active)
Cn1nc(-c2ccc(Cl)cc2)nc2c(=O)n(C)c(=O)nc1-2	97.8% (active)
Cc1ccc(S(=O)(=O)NCC(=O)N(CC(=O)NC(C)(C)C)Cc2cccs2)cc1	34.8%
CC(C)Oc1ccc2c(=O)c(-c3ccccc3)coc2c1	73.6% (active)
Cc1cc(C)cc(C(=O)OCC(=O)NCCNC(=O)COC(=O)c2cc(C)cc(C)c2)c1	23.8%
Cc1cc(Br)ccc1OCCn1ccnc1	59.4% (active)
O=[N+]([O-])/C=C/c1ccc2c(ccn2Cc2ccccc2)c1	98.8% (active)
CCCc1nc2ccc(NC(=O)c3ccco3)cc2c(=O)n1Cc1ccccc1Cl	40.2%
CCc1cccc(OCCN2CCCC2)c1	41.1%
O=[N+]([O-])c1ccc(-c2ccn[nH]2)o1	36%
COC(=O)N/N=C/c1ccc(-c2cccc(Cl)c2)o1	80.9% (active)
O=C(N/N=C/c1cc2c3c(c1O)CCCN3CCC2)c1ccccc1O	34.8%
CC(C)C(C(=O)O)N1C(=O)/C(=C/c2cccn2C)SC1=S (centres undefined)	56.4% (active)
CCn1c(C(=O)N2CCc3ccccc3C2)cc2oc3ccccc3c21	44.5%
COc1ccc(NCc2ccc([N+](=O)[O-])s2)c(OC)c1	49%
CCN(CC)c1ccc(N=Cc2ccc([N+](=O)[O-])o2)cc1	69.8% (active)
CCOC(=O)C(=Cc1cc(=O)c(OC)co1)C(=O)OCC	85.2% (active)
CCN(CC)c1ccc(NC(=O)Cn2cc3c(n2)CCC(C)C3)c(C)c1 (centres undefined)	51.1% (active)
CCCc1cc(C(=O)Nc2ccc(F)cc2F)no1	46.5%
c1ccc2[nH]c3cc4ncnc4cc3nc2c1	46.6%

Compound	inhibition
C=C(C)C1Cc2c(C)nn(-c3ccccn3)c2C1 (centres undefined)	36.1%
COc1ccccc1NC(=O)C1=C(C)NC(=O)NC1c1cccs1 (centres undefined)	32.2%
Cc1ccc(N/C=C/C(=O)C(C)(C)C)c(O)c1	34.2%
CC(C)c1ccc(CN2CCN(C(=O)CCl)CC2)cc1	35.6%
CC(NC(=O)/C(C#N)=C/c1ccc([N+](=O)[O-])o1)c1ccccc1 (centres undefined)	36.7%
CCOC(=O)c1sc(=S)n(-c2ccc(OC)cc2)c1C	48.9%
CCOCCCNCc1ccc(OCc2ccccc2Cl)cc1	45.9%
COc1ccnc(N2CCN(c3ccccc3)CC2)c1C#N	56.4% (active)
CCOC(=O)C1(Cc2ccc(OC)cc2)CCN(C(=O)CCc2cnccn2)CC1	20.9%
COCCCNCCOc1cc(C(C)C)ccc1C	30.4%
CCCOc1ccc(C(=O)C(CN2CCCC2)c2ccccc2)cc1 (centres undefined)	48.7%
CN(C=[N+](C)C)c1cccc2c1C(=O)c1ccccc1C2=O	42.7%
CCc1cccc(C)c1NC(=S)NCCc1c(C)[nH]c2ccc(C)cc12	44.8%
O=C(CN1CCCCC1)Nc1cccc(Oc2ccccc2)c1	38.8%
CN(C)c1ccc(N2C(=O)CC(Sc3ccccc3C(=O)O)C2=O)cc1 (centres undefined)	59.8% (active)
CCc1ccc(CC(=S)N2CCOCC2)cc1	51.4% (active)
Nc1c2c(nc3sc4c(c13)CCCCC4)CCCCC2	69% (active)
CC1CC(C)CN(S(=O)(=O)c2ccc(C(=O)NCc3ccc4c(c3)OCO4)cc2)C1 (centres undefined)	31.6%
CCOC(=O)/C=C/C(=O)Nc1nccs1	47.1%
CC(C)c1ccc(N2C(=O)CC(Sc3ncn[nH]3)C2=O)cc1 (centres undefined)	58.9% (active)
COc1cc(/C=C2/CCc3ccccc3C2=O)cc(OC)c1OC	69.8% (active)
S=C(NCCCc1ccccc1)Nc1ccc(Cl)cc1	95.5% (active)
O=C(CSc1nc(-c2ccccc2)cs1)Nc1cccc([N+](=O)[O-])c1	75.8% (active)
Cc1cccc(C)c1C(OCCN(C)C)C1CCCCC1 (centres undefined)	35.5%
